# Measured values taken from PubChem BioAssay AID493170 (National Center for Advancing Translational Sciences (NCATS), 2011).
# Results filed as inconclusive are left out. Active and inactive are the calls of the source. Calls follow the shape of the dose curve; as a rule, active = well fitted inhibition curve with a large enough effect; inconclusive = small, poorly fitted or top-dose-only effect, or effect the other way; inactive = flat fitted curve, though single readings scatter.
# Target: Ubiquitin carboxyl-terminal hydrolase 2 (Homo sapiens) (UniProt O75604)
# Sequence (O75604 whole entry, looked up): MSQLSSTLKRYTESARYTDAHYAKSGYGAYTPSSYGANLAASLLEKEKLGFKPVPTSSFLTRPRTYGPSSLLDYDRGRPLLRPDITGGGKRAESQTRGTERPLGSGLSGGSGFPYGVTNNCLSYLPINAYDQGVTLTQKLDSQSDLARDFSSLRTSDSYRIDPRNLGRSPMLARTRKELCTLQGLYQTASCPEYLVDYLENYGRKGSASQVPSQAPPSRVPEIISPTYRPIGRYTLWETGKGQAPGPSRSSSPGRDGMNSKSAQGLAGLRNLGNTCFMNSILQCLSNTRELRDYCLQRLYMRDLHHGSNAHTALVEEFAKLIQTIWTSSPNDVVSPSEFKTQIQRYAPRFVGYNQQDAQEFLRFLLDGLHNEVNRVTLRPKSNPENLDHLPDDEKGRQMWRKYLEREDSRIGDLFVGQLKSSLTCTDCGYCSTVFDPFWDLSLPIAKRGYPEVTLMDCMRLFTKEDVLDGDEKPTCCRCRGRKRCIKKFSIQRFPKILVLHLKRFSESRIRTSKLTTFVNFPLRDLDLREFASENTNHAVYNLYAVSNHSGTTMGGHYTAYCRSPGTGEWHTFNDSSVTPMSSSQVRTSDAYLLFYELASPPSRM
# Test: Ub-rhodamine 110 based assay for inhibitors Ubiquitin-specific Protease USP2a; also: nearly all actives have a fitted effect of over 50% in size
# Conditions: USP2a Ub-rhodamine110 cleavage, fluorescence; series mostly up to 38.3 µM; activity change, negative = inhibition: at the top concentration
# How it was run: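 5 nM USP2a preincubated with compounds for 30 min at RT in 20 mM Tris-HCl pH 8.0, 2 mM CaCl2, 2 mM beta-mercaptoethanol, 0.05% CHAPS. Cleavage of 150 nM Ub-rhodamine 110 read kinetically (Ex 485/Em 531) for 7 min.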
# % is scaled to controls: 0 for no effect and ±100 for the full control effect; potency is read from the fitted curve at half-maximal effect.
Structure (SMILES),Potency,"activity change, negative = inhibition"
O=C(O)c1cccc(-n2cccc2/C=C2/NC(=O)N(c3ccc(Cl)cc3)C2=O)c1,4.47 µM (active),–
Cc1ccccc1OCc1nc2ccccc2c(=O)n1N,–,-11.7% (inactive)
O=C(Nc1ccccc1)Nc1snnc1C(=O)Nc1cccc(O)c1,10 µM (active),–
Cc1cccc2c1N(CCCOc1ccc(C(C)(C)C)cc1)C(=O)C2=O,–,-18.2% (inactive)
CCn1c(=O)c(C(=O)Nc2ccccc2S(N)(=O)=O)c(O)c2ccccc21,5.62 µM (active),–
COc1ccccc1C1NC(c2ccccc2OC)C(C)C(=O)C1C (centres undefined),–,5.06% (inactive)
CCC1=[N+](CC(=O)c2ccc(Br)cc2)CCn2c(C)ccc21,–,-20.7% (inactive)
C=CCOc1cccc(C2C(C(=O)c3ccco3)=C(O)C(=O)N2CCN(CC)CC)c1 (centres undefined),–,-4.77% (inactive)
COC(=O)C1Sc2[nH]c(=O)sc2C(c2ccc(Cl)cc2)C1C(=O)OC (centres undefined),–,-5.69% (inactive)
COc1cc(OC)cc(-c2c(C#Cc3ccsc3)c3cc(-c4ccc(OC)c(F)c4)ccc3n2C)c1,–,-6.24% (inactive)
CC1CC(C)CN(C(=O)CSc2nnc(-c3ccc(Cl)cc3)o2)C1 (centres undefined),–,1.57% (inactive)
CCOc1ccc(CCn2c(-c3ccco3)nc3ccccc3c2=O)cc1OCC,–,-9.5% (inactive)
COCCNCC(=O)N1CCCCCC1,–,-3.07% (inactive)
CCN(CC)CCNc1nc(-c2ccccc2)c2c(c1C#N)CC(C)(C)OC2,–,-1.63% (inactive)
c1ccc(CN2CCN(CCOCCOc3cccc4ccccc34)CC2)cc1,–,-6.82% (inactive)
Cc1noc(/C=C/c2ccco2)c1S(=O)(=O)N1CCC(C(=O)N(C)Cc2ccccc2)CC1,10 µM (active),–
C#CCOCCOCCOCCNc1nc(N2CCN(C(=O)CCCCCCCCCCNC(=O)Cn3cc(CCCCCN)nn3)CC2)nc(N2CCN(C(=O)CCCCCCCCCCNC(=O)Cn3cc(CCCCCN)nn3)CC2)n1,–,-13.9% (inactive)
O=C(CCSCc1ccc(Cl)cc1)NCCc1ccccc1,–,-6.25% (inactive)
COc1ccc(/C=C2/SC(=S)N(c3ccc(S(=O)(=O)Nc4nccs4)cc3)C2=O)cc1,3.16 µM (active),–
CCCn1nnc(NC(=O)c2cccc(OCC(C)C)c2)n1,–,-0.324% (inactive)

Structure (SMILES),Potency,"activity change, negative = inhibition"
COc1ccccc1C(=O)N1CCN=C1SC,–,4.99% (inactive)
CCn1c2ccccc2c2nc3ccccc3nc21,–,-13% (inactive)
CCNc1sc(C(=O)c2cccs2)c(N)c1-c1nc2ccccc2s1,–,-4.43% (inactive)
O=C(OCC(=O)N1CCCCC1)c1cc2ccccc2cc1O,–,1.09% (inactive)
O=C(CSc1nc(N2CCCCC2)nc(N2CCCCC2)n1)N1CCN(c2ccccc2)CC1,–,-4.93% (inactive)
O=C1N=c2ccccc2=C1c1sc(Nc2ccc(O)cc2)nc1O,7.94 µM (active),–
Nc1c(C(=O)Nc2ccc(Cl)cc2)oc2ccccc12,–,-19.9% (inactive)
Cc1cc(=O)n2[nH]c(-c3sccc3-n3c(C)ccc3C)cc2n1,10 µM (active),–
O=C(COC(=O)/C=C/c1ccc(Cl)cc1)NC1CC1,–,2% (inactive)
CCOC(=O)Nc1ccc(S(=O)(=O)Nc2cc(C)nc(C)n2)cc1,–,1.26% (inactive)
CCCCCCCCCCOC(=O)Cn1c(COc2ccccc2OC)[n+](C)c2ccccc21,–,-13.7% (inactive)
Nc1ccc2nc(-c3ccc(N)c(Cl)c3)[nH]c2c1,–,-10.3% (inactive)
COc1ccc(NC(=O)CN(Cc2ccccc2)S(C)(=O)=O)cc1,–,-5.7% (inactive)
CN(C)CCOCCP(=O)(c1ccccc1)c1ccccc1,–,-0.767% (inactive)
CC1(C)CC(=O)C2=C(C1)NCN(CCCN1CCOCC1)C2,–,1.43% (inactive)
Cc1cccc(Nc2nc(NCc3ccco3)c3ccccc3n2)c1,–,-11.2% (inactive)
COCc1cc(C)nc(SCC[N+](C)(C)CC(=O)Nc2cccc(C(F)(F)F)c2)c1C#N,–,-7.94% (inactive)
O=C(NC1CCCC1)C1C2C=CC(C2)C1C(=O)N1CCOCC1 (centres undefined),–,2.69% (inactive)
Cc1c(C(=O)Nc2ccc3c4c(cccc24)CC3)cccc1[N+](=O)[O-],–,-18% (inactive)
